# Laboratory results published in PubChem BioAssay (NCATS).
# Inconclusive results are not listed. Unmarked numbers belong to inactive results. Activity calls are given as the source filed them. Calls follow the shape of the dose curve; as a rule, active = well fitted inhibition curve with a large enough effect; inconclusive = small, poorly fitted or top-dose-only effect; inactive = no such curve, though single readings can be large or run the other way.
# Biological target: Cytochrome P450 3A7 (Homo sapiens) (UniProt P24462)
# Sequence (P24462 whole entry, looked up): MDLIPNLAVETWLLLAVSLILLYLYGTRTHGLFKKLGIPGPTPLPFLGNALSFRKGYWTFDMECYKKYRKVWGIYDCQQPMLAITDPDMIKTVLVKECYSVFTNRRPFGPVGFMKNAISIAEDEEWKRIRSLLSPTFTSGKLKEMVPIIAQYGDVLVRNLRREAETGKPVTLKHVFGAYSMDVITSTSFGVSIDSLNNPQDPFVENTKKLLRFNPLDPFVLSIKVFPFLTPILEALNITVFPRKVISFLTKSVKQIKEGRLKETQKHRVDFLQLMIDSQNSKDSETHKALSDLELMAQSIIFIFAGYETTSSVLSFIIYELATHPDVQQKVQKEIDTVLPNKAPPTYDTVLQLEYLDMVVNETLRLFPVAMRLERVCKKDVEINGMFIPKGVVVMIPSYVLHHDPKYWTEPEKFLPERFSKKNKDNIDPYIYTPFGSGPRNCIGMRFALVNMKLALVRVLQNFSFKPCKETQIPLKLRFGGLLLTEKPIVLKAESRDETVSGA
# Assay: Cytochrome P450 family 3 subfamily A member 7 (CYP3A7) small molecule antagonists: luciferase biochemical qHTS assay (AID 1963596); also: nearly all actives have a fitted effect of over 40% in size
# Settings: P450-Glo CYP3A7 enzyme luminescence, 1 h; series mostly up to 57.4 µM; activity change, negative = inhibition: at the top concentration
# In short: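 Luminescence read-out (relative luminescence units) after 20 min with detection reagent, which stops the reaction. Enzyme, proluciferin substrate and compound preincubated 10 min, RT; NADPH regeneration system then started 1 h reaction. Ketoconazole as positive control.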
# % is scaled to controls: 0 for no effect and ±100 for the full control effect; potency is read from the fitted curve at half-maximal effect.
SMILES,"activity change, negative = inhibition [%]",Potency
C[N+]1(CCCCC[N+]2(C)CCCC2)CCCC1,-7.69,–
CCCCC(=O)O,0,–
CC(=O)Nc1nc2c(Oc3cc(-c4ccc(C(F)(F)F)cc4)ncn3)cccc2s1,–,26.8 µM (active)
Cc1ncc(C[n+]2csc(CCO)c2C)c(N)n1,-4.34,–
Cc1cc(C(C)Nc2ccccc2C(=O)O)c2nc(N3CCOCC3)cc(=O)n2c1 (centres undefined),0,–
Cc1cc(Nc2ccc(NC(=O)c3ccc(Nc4ccnc5ccccc45)cc3)cc2)nc(N)n1,10.5,–
C=CCNCCCCCC[N+](C)(C)C,3.31,–
CCC(COC)n1nnc2c(Nc3ccc(OC)cc3C)nc(C)cc21 (centres undefined),0,–
CCOC(=O)C1=C(O)c2ccccc2S(=O)(=O)N1C,-6.4,–
CCOC(C)OCC,-2.17,–
Nc1c(CC(=O)O)cccc1C(=O)c1ccccc1,-14.8,–
CC(C)c1cccc(O)c(=O)c1,0.829,–
COc1ccc(-n2nc3c(N4CCCC(C(=O)NCc5ccc(C)cc5)C4)nnc(C)c3c2C)cc1 (centres undefined),14.6,–
O=C(O)c1cc(C(F)(F)F)ccc1N1CC[C@H](OCc2ccccn2)C1,-11,–
CC(NC(=O)CCc1nc2ccccc2c(=O)[nH]1)c1ccccc1 (centres undefined),0,–
CC(C)NC(=O)c1ccc(C#Cc2ccncc2)cn1,-10.2,–
C[C@H](CCCC(C)(C)O)[C@H]1CC[C@H]2[C@@H]3CC=C4C[C@@H](O)CC[C@]4(C)[C@H]3CC[C@]12C,2.19,–
CN1CCN(c2cc3c(cc2F)c(=O)c(C(=O)O)cn3-c2ccc(F)cc2)CC1,15,–
COc1cccc(C(=O)NC(c2ccc(Cl)cc2)c2cc(Cl)c3cccnc3c2O)c1 (centres undefined),-6.07,–
